A number with no mark means an inactive call.
What follows are compounds tested on primary human airway basal cells (HBEC, luciferase-transduced) (assay: proliferation (luciferase bioluminescence) Z score relative to plate mean; higher = more proliferation / more cells, active = 1.96 or more). Conditions: donor: 1; 0.5 µM; library: ENZO Libraries; 4 days.
Procedure: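 Primary human bronchial epithelial (airway basal) cells from two donors, lentivirally transduced with pHIV-Luc-ZsGreen, were seeded at 2000 cells/well in 384-well plates in FAD medium with ENZO or Prestwick library compounds and cultured for 4 days. Luciferin was then added and bioluminescence was read as a measure of cell number. Relative light units were converted to Z scores against the plate, and the mean of triplicate wells is reported.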

Row | Structure (SMILES) | proliferation
1 | N#C/C(=C\c1ccc(O)c(O)c1)C(N)=S | -0.0372
2 | CCC(=O)CCCCC[C@@H]1NC(=O)[C@H]2CCCCN2C(=O)[C@H]([C@@H](C)CC)NC(=O)[C@H](Cc2cn(OC)c3ccccc23)NC1=O [Apicidin] | -0.149
3 | COC[C@H]1OC(=O)c2coc3c2[C@@]1(C)C1=C(C3=O)[C@@H]2CCC(=O)[C@@]2(C)C[C@H]1OC(C)=O [Wortmannin] | -1.04
4 | C/C(O)=C(\C#N)C(=O)Nc1cc(Br)ccc1Br | 0.22
5 | N[C@@H]1C[C@H]1c1ccccc1.N[C@H]1C[C@@H]1c1ccccc1 [Tranylcypromine hemisulfate] | -0.212
6 | N#CC(C#N)=Cc1ccc(O)c(O)c1 | 0.456
7 | Cc1cc(O)c2c(=O)c3c(O)cc(O)c4c5c(O)cc(O)c6c(=O)c7c(O)cc(C)c8c1c2c(c34)c(c78)c65 [Hypericin] | 0.248
8 | N#CC(C#N)=Cc1ccc([N+](=O)[O-])c(O)c1 | -0.571
9 | CC(=O)c1c(O)c(C)c(O)c(Cc2c(O)c3c(c(C(=O)/C=C/c4ccccc4)c2O)OC(C)(C)C=C3)c1O [Rottlerin] | 0.583
10 | N#CC(C#N)=Cc1cc(O)c(O)c(O)c1 | -0.0382
11 | N#CC(C#N)=Cc1cc(O)c(O)c([N+](=O)[O-])c1 | -0.414
12 | CC(=O)Oc1ccc(/C=C/c2cc(OC(C)=O)cc(OC(C)=O)c2)cc1 [Triacetylresveratrol] | 1.28
13 | NCCc1ccc(S(=O)(=O)F)cc1 | -0.284

Same assay, conditions: donor: 1; 5 µM; library: ENZO Libraries; 4 days

Row | Structure (SMILES) | proliferation
14 | N#C/C(=C\c1ccc(O)c(O)c1)C(N)=S | -0.285
15 | CCC(=O)CCCCC[C@@H]1NC(=O)[C@H]2CCCCN2C(=O)[C@H]([C@@H](C)CC)NC(=O)[C@H](Cc2cn(OC)c3ccccc23)NC1=O [Apicidin] | -0.303
16 | COC[C@H]1OC(=O)c2coc3c2[C@@]1(C)C1=C(C3=O)[C@@H]2CCC(=O)[C@@]2(C)C[C@H]1OC(C)=O [Wortmannin] | -0.831
17 | C/C(O)=C(\C#N)C(=O)Nc1cc(Br)ccc1Br | 0.228
18 | N[C@@H]1C[C@H]1c1ccccc1.N[C@H]1C[C@@H]1c1ccccc1 [Tranylcypromine hemisulfate] | -0.48
19 | N#CC(C#N)=Cc1ccc(O)c(O)c1 | 0.134
20 | Cc1cc(O)c2c(=O)c3c(O)cc(O)c4c5c(O)cc(O)c6c(=O)c7c(O)cc(C)c8c1c2c(c34)c(c78)c65 [Hypericin] | -0.261
21 | N#CC(C#N)=Cc1ccc([N+](=O)[O-])c(O)c1 | -0.0791
22 | CC(=O)c1c(O)c(C)c(O)c(Cc2c(O)c3c(c(C(=O)/C=C/c4ccccc4)c2O)OC(C)(C)C=C3)c1O [Rottlerin] | -0.384
23 | N#CC(C#N)=Cc1cc(O)c(O)c(O)c1 | -0.000622
24 | N#CC(C#N)=Cc1cc(O)c(O)c([N+](=O)[O-])c1 | -0.101
25 | CC(=O)Oc1ccc(/C=C/c2cc(OC(C)=O)cc(OC(C)=O)c2)cc1 [Triacetylresveratrol] | 4.6 (active)
26 | NCCc1ccc(S(=O)(=O)F)cc1 | -0.0822
